The source of these data is PubChem BioAssay (NCI).

Compounds without any hit were thinned out: in the full panel of roughly 83,000, 20% have a hit.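 Single-dose data. Exposure time 48 hours. Values below 10 considered active.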 A number with no mark means an inactive call. Active and inactive are the calls of the source.

In this test the test system is UACC-62 melanoma. As to the kind of experiment: NCI-60 one-dose screen, 48 h (100 = growth as untreated, 0 = no growth, -100 = all killed). The conditions noted are these: 10 µM unless noted. The procedure: Growth inhibition of the UACC-62 human tumor cell line is measured as a screen for anti-cancer activity. Cells are grown in 96 well plates and exposed to the test compound for 48 hours. Compounds are tested at a single concentration, which is 10^-5 M for most compounds. The reported endpoint is percent growth (GI% or GIPRCNT), where numbers from 0 - 100% represent growth inhibition, and numbers from -100% - 0 represent cell death. For example, a value of 40 represents 60% growth inhibition. A value of 0 means no net growth occurred over the course of the experiment. A value of -40 indicates 40% of cells at the beginning of the experiment died by the end of the experiment. A value of -100 means all cells are dead at the end of the experiment.
NCI-60 Human Tumor Cell Lines Screen was performed using the standard one-dose NCI protocol, which is described in more detail at https://dtp.cancer.gov/discovery_development/nci-60/default.htm.
Compounds with GIPRCNT values below 10 were considered active. Activity score was based on GIPRCNT using the following formula: […]
Score is 0 for GIPRCNT values of 100 or above, 50 for GIPRCNT values of 0, and 100 for GIPRCNT values of -100.
`Nc1ccc(Oc2c(F)c(F)c(Oc3ccc(N)cc3)c(F)c2F)cc1`: the growth is 90.9%.
`COc1ccc(/C=C/C(=O)c2cccc(NS(C)(=O)=O)c2)cc1`: the growth was 76%.
The value for `N#Cc1ccccc1C#Cc1ccccc1C#Cc1ccc(OCCCCCCOc2ccc(C#Cc3ccccc3C#Cc3ccccc3C#N)cc2)cc1` was 83.3%.
The value for `O=C(CC(C(=O)c1ccccc1)N1CCN(Cc2ccccc2)CC1)c1ccccc1` (stereo not given) was 101%; that for `CCn1cnc(C[C@H](NC(=O)[C@H](CCCCNC(=O)Nc2cc(C(F)(F)F)cc(C(F)(F)F)c2)NC(=O)Nc2cc(C(F)(F)F)cc(C(F)(F)F)c2)C(=O)OC)c1` was -88.3% [100 µM] (active).
The value for `CCCCCCCCCCN1CCC(N2CCCCC2)CC1` was -79.7% (active).
`CCSc1ncc(Br)c(Sc2nc(N)nc3nc[nH]c23)n1`: the growth is 19.3%.
The value for `N#Cc1c(-c2ccccc2)cc(-c2ccccc2)n(CCC(=O)O)c1=O` was 32.3%; that for `NS(=O)(=O)c1ccc(-n2ncc3c(SCc4ccccc4)ncnc32)cc1` was 92.8%; that for `O=C1NC(=S)S/C1=C\c1cc(Br)ccc1O` was 84.8%.
The value for `Cc1sc2nc(NCc3ccccc3)[nH]c(=O)c2c1C` was 42.5%.
The value for `C[C@H]1O[C@@H](O[C@H]2[C@@H](O)C[C@H](O[C@H]3[C@@H](O)C[C@H](O[C@H]4CC[C@]5(C)C6C[C@@H](O)[C@]7(C)[C@@H](C8=CC(=O)OC8)CC[C@]7(O)C6CC[C@@H]5C4)O[C@@H]3C)O[C@@H]2C)C[C@H](O)[C@@H]1O` (stereo not given in full) was -98.8% (active).
Consider `O=C(COc1cccc(/C=C2\Cc3ccccc3C2=O)c1)c1ccc(Cl)cc1`, for which the growth is 91.4%.
The value for `CC[n+]1c(/C=C/c2ccc(N3CCCC3)cc2)cccc1/C=C/c1ccc(N2CCCC2)cc1` was -86% (active).
Regarding `O=C(/C=C/c1cccc(O)c1)c1cccc(-n2cc(-c3ccccc3)[nH]c2=O)c1`, the growth was 55.7%.
The value for `COc1ccc(CNC(=O)c2c(C)n([O-])c3ccccc3[n+]2=O)cc1` was 96.8%; that for `CN(C)c1ncnc2c1ncn2C1CCCCO1` (stereo not given) was 84.5%.
The value for `CCC(C)C1NC(=O)C(CCNCS(=O)(=O)O)NC(=O)C(NC(=O)C(CCNCS(=O)(=O)O)NC(=O)C(NC(=O)C(CCNCS(=O)(=O)O)NC(=O)CCCCC(C)C)C(C)O)CCNC(=O)C(C(C)O)NC(=O)C(CCNCS(=O)(=O)O)NC(=O)C(CCNCS(=O)(=O)O)NC(=O)C(C(C)CC)NC1=O` (stereo not given) was 47.5%.
The value for `COc1cc(/C=C\C(C)=N\Nc2ccccc2)ccc1O` was 69.8%; that for `CC[C@@H](C)/C=C(C)/C=C/C(=O)c1c(O)c(-c2ccc(O)cc2)cn(OC2CC(=O)CCC(C)OC(=O)CC2O)c1=O` (stereo not given in full) was -13.1% (active).
Consider `O=C(N/N=C/c1ccc(Cl)cc1Cl)c1ccccc1Nc1cccc(C(F)(F)F)c1`, for which the growth is 65.6%.
Under `CCOC(=O)CNC(=O)C1(NC(=O)CNC(=O)OCc2ccccc2)CCCC1` stands 97%.
The value for `COc1cc2c(cc1OC)C(CC1(O)CCCCC1)N(S(=O)(=O)c1ccc(C)cc1)CC2` (stereo not given) was 27.4% [100 µM].
Regarding `CCCCNCCCN(CCCC)CCCNCCCC`, the growth is 96.5%.
Under `O=C1c2cc3c(cc2-c2c1c1ccc(Cl)cc1c(=O)n2CCCNCCO)OCO3` stands -70.7% (active); under `CCCCN1c2nc3ccccc3cc2Sc2cc3ccccc3nc21`, 91.7%.
Under `COc1ccc(C2=NN(C(C)=O)C(c3c(C)nn(-c4ccccc4)c3N3CCOCC3)C2)cc1` (stereo not given) stands 87.8%.
Under `CCOc1cc(/C=C/C(=O)C(C(=O)/C=C/c2ccc(OC(=O)CNc3nc4ccccc4[nH]3)c(OCC)c2)C(=O)CNc2nc3ccccc3[nH]2)ccc1OC(=O)CNc1nc2ccccc2[nH]1` stands -61.4% (active); under `[N-]=[N+]=NCc1cccc(/C(O)=C/C(=O)C(=O)O)c1`, 92.4%.
Turning to `NC(=N\N=C/Cc1ccccc1)/C(N)=N\N=C\Cc1ccccc1`, the growth is 96.1%.
Under `CCCCc1n(Cc2ccc3ccccc3c2)cc[n+]1Cc1ccc2ccccc2c1` stands -85.9% (active); under `O=[N+]([O-])c1cc([N+](=O)[O-])c(N2CCCC2)cc1NN=C(c1ccc(O)cc1)c1ccc(O)cc1`, 63.1%.
Under `Cc1cc(C)cc(S(=O)(=O)n2ccc(-c3ccc4c(c3)CCC(C)(C)O4)n2)c1` stands 73.9%.
The value for `FC(F)(F)c1ccc(-c2cnc(-c3nn[nH]n3)nc2NC2CCCCCC2)cc1` was 41.6% [50 µM]; that for `O=C(Oc1ccccc1)C(Br)C(Br)c1ccccc1` (stereo not given) was 101%; that for `COc1ccc(NC(=O)c2ccc(-c3ccccc3)cc2)c(C(N)=O)c1` was 91.5%.
On to `c1ccc(CN=C(NCc2ccccc2)NCc2ccccc2)cc1`, for which the growth was 63.8%.
`O=C(CNC(=O)c1cccc2ccccc12)Nc1ccccc1Oc1cccc(O)c1`: the growth is 44.9% [5 µM].
The value for `N#Cc1c(-c2ccccc2)cc(-c2ccccc2)n(CCCCC(=O)O)c1=O` was 80.6%; that for `NS(=O)(=O)c1ccc(-n2ncc3c(N/N=C/c4ccccc4)ncnc32)cc1` was 96.8%.
